Data: the supplement of paper PMC6555819

Columns and labels:
Assay in all cases: PBM binding z-score (relative to random genomic background probes); higher = stronger binding; sequences stand for … in GC…GCGATTGACAGCGTAGAATGAAGG
[1] = tested on: FXR:RXRa (NR concentration 270 nM, RXRa partner concentration 90 nM)
Method in brief: (§1)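 Custom Agilent 4×180K protein-binding microarrays carried double-stranded probes, each with a 34-nt variable region. These regions held direct-repeat seeds, single-nucleotide variants, half-site ablations and random human genomic background sequences. Ligand-free nuclear receptor dimers were incubated on the arrays for 1 h, antibodies against each partner (one per run) detected binding, and scanned fluorescence was regression-normalized. Binding z-scores take the random background probes as reference.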

[2] = tested on: LXRa:RXRa (NR concentration 270 nM, RXRa partner concentration 90 nM)
Method in brief: as §1

[3] = tested on: LXRa homodimer (NR concentration 270 nM)
Method in brief: as §1

[4] = tested on: LXRb:RXRa (NR concentration 270 nM, RXRa partner concentration 90 nM)
Method in brief: as §1

[5] = tested on: LXRb homodimer (NR concentration 270 nM)
Method in brief: as §1

[6] = tested on: PPARa:RXRa (NR concentration 270 nM, RXRa partner concentration 90 nM)
Method in brief: as §1

[7] = tested on: PPARg:RXRa (NR concentration 180 nM, RXRa partner concentration 90 nM)
Method in brief: as §1

[8] = tested on: PPARg:RXRa 270nM:90nM, anti-RXR (NR concentration 270 nM, RXRa partner concentration 90 nM)
Method in brief: as §1

[9] = tested on: PPARg:RXRa 30nM:10nM, anti-RXR (NR concentration 30 nM, RXRa partner concentration 10 nM)
Method in brief: as §1

[10] = tested on: PPARg:RXRa 90nM:30nM, anti-RXR (NR concentration 90 nM, RXRa partner concentration 30 nM)
Method in brief: as §1

| Sequence | PBM binding z-score [1] | PBM binding z-score [2] | PBM binding z-score [3] | PBM binding z-score [4] | PBM binding z-score [5] | PBM binding z-score [6] | PBM binding z-score [7] | PBM binding z-score [8] | PBM binding z-score [9] | PBM binding z-score [10] |
| --- | --- | --- | --- | --- | --- | --- | --- | --- | --- | --- |
| CCTCGGCGGACAACAGGAGGTCAGAGCTGCCAGA | 0.527 | 1.43 | 1.67 | 1.06 | -1.27 | 1.68 | -0.102 | 0.0174 | -0.988 | -0.415 |
| GCGACAGGGGCAAAGCAGGTTACCATAAGGTTGG | 0.475 | 1.06 | -0.402 | 0.691 | -0.988 | 1.41 | 0.589 | 0.106 | -0.427 | -0.446 |
| AGAATGAGGTTACCAAAGAACAGGGAAACGCTTG | 1.88 | 5.18 | -0.214 | 2.35 | -0.334 | 3.32 | 2.51 | 2.41 | 1.03 | 1.71 |
| CCTTACGTGTCACTGACAGGTTATAGCATTTGGA | 0.791 | 1.07 | 0.634 | 1.18 | 0.446 | 1.29 | 0.601 | 0.469 | 0.356 | 0.704 |
| CCTTACTGGTCACGAGGTTATAGCACGACGAGCG | 1.49 | 1.46 | 0.682 | 1.36 | 0.455 | 2.04 | 1.77 | 1.97 | -0.0752 | 1.04 |
| TCTTGTAGATCAACAGGAGGCTAAGAAAGATCGA | -0.113 | -0.312 | -0.481 | -0.391 | -0.588 | -0.00556 | -0.179 | 1.14 | 2.28 | 1.35 |
| GCTGCTAGGTCAGGTTGGTCAGCTTACGGGTACG | 1.11 | 0.781 | -0.122 | 0.397 | -0.0807 | 1.07 | 0.483 | 0.904 | -0.57 | 0.294 |
| ACTAGTTCGTCAGCTGAGGTCACACACAATTCGG | 3.55 | 3.53 | 2.68 | 4.09 | 0.796 | 4.03 | 1.75 | 2.28 | 0.594 | 1.5 |
| CCTACTGGGCCATTTAGAGGTCATTGATCATATG | 2.82 | 4.87 | 8.57 | 3.98 | 0.803 | 3.78 | 2.24 | 3.15 | 0.977 | 2.11 |
| AGACTGAGGTTACCAAAGATCAGGGAAACGCTTG | 1.67 | 5.98 | -0.277 | 3 | -0.462 | 2.79 | 1.29 | 1.54 | 0.351 | 1.05 |
| GCGACTGCGGCAAAGCAGGTTACCATAAGGTTGG | -0.436 | -0.494 | -0.713 | -0.429 | -1.51 | 0.0395 | 0.3 | -0.534 | -0.785 | -0.92 |
| ATCTCTAGTTAAAAGTTCAGTGAATCCCGAGGAT | 0.652 | 1.49 | 1.82 | 0.877 | 1.25 | 1.64 | 1.4 | 3.41 | 1.59 | 3.49 |
| CGTCAAAGTTCAACTTAGGTAACGTAAAGCACGC | 7.46 | 6.58 | 4.88 | 4.63 | 2.58 | 5.35 | 5.28 | 5.78 | 2.4 | 4.66 |
| CCGACTGGAGCATAAGGTTACCATAAGCCAGCCC | 0.0844 | 1.93 | 0.131 | 0.754 | -0.551 | 0.887 | 0.85 | 1.49 | -0.133 | 0.657 |
| ACTAGCAGGCCAATGGTCACTCAAGATTAGTCCG | -0.525 | -0.42 | -0.46 | -0.417 | -0.678 | 0.789 | 2.17 | 3.26 | 0.959 | 2.79 |
| TATGCAGGGTCAAAGGCCAGAGTACGAATGTCGA | 7.19 | 5.51 | 1.34 | 4.46 | 0.828 | 6.1 | 7.42 | 6.8 | 4.59 | 6.57 |
| ATCTGTAGGTAACAAGTTCAGTGAAAGAGAGGAC | 0.84 | 0.812 | 0.628 | 0.805 | 0.615 | 1.59 | 1.51 | 2.08 | 0.821 | 1.57 |
| TGTCAAAGTTGAAAGGTAACGTAAGTATCCACAC | 1.27 | 1.12 | -0.229 | 1.38 | -0.452 | 3.49 | 5.4 | 5.19 | 2.72 | 4.73 |
| TTACTAAGGTGAAAGGTCGTTGATGCACGCCTTG | 4.62 | 4.06 | 0.805 | 3.47 | -0.065 | 5.91 | 9.26 | 8.57 | 8.09 | 9.29 |
| TCGATTAGGTTAGTCGGGGCATTCAGCCAACATA | 0.428 | 0.421 | -0.073 | 0.839 | -0.164 | 0.801 | -0.279 | 1.29 | 2.61 | 1.79 |
| TAGCCTAGGACATTCAGGGGCCAGTATAGAAAGC | -0.499 | -0.54 | -0.456 | -0.243 | -0.646 | -0.572 | 0.256 | -0.544 | -0.505 | -0.409 |
| GCTGCTAGGTCAACTGTTGGTCAGCTAAAGCTCG | 3.97 | 2.97 | 0.182 | 2.03 | 0.134 | 3.61 | 2.63 | 3.07 | 0.511 | 2.23 |
| GCTAGTTGGTCAGTAAAAGGTCACAAACCGGTCG | 3.06 | 3.78 | 3.4 | 3.99 | 0.763 | 4.53 | 2.59 | 4.01 | 2.23 | 3.46 |
| TGTAGTTGGTCAAAGGTCACACACTCGAAATGCG | 5.82 | 5.9 | 3.8 | 5.42 | 1.98 | 6.69 | 11 | 9.78 | 10.1 | 11.7 |
| CGAACGAGGGCATGAGTTGGTAGCAAATGCCGAT | 0.159 | 0.0461 | -0.707 | -0.2 | -1.32 | 1.06 | 0.849 | 0.827 | 0.00769 | 0.471 |
